# Reference: the supplement of paper PMC8728848
# About 410 targets per protein were measured; listed, in parts, are those with the strongest signals and a random draw of the rest.
# B1: Gal 3 (Homo sapiens), P17931 (protein)
# chain: MADNFSLHDALSGSGNPNPQGWPGAWGNQPAGAGGYPGASYPGAYPGQAPPGAYPGQAPPGAYHGAPGAYPGAPAPGVYPGPPSGPGAYPSSGQPSAPGAYPATGPYGAPAGPLIVPYNLPLPGGVVPRMLITILGTVKPNANILDFQRGNDVAFHFNPRFNENNRRVIVCNTLLDNNWGREERQSVFPFESGKPFKIQVLVEPDHFKVAVNDAHLLQYNHRVKKLNEISKLGISGDIDLTSASYTMI
# Experiments:
# Assay in all cases: glycan array binding signal (z-score within array); higher = stronger binding
# Conditions in all cases: glycan notation: IUPAC condensed, linker removed; mutation: K176L
# [1] = biological target: Fuc(a1-2)Gal(b1-4)GlcNAc(b1-3)Gal(b1-4)GlcNAc
# Summary of the method: (§1)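 From the Consortium for Functional Glycomics database, 3228 arrays were curated, keeping only those whose protein sequence was available. Binding is given as a within-array Z-score averaged across arrays sharing a protein sequence and across linkers. Negative Z-scores can be read as non-binding.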
# [2] = biological target: Fuc(a1-2)Gal(b1-4)GlcNAc(b1-3)Gal(b1-4)GlcNAc(b1-3)Gal(b1-4)GlcNAc
# Summary of the method: as §1
# [3] = biological target: Fuc(a1-2)[Gal(a1-3)]Gal(b1-3)GlcNAc(b1-2)Man(a1-3)[Fuc(a1-2)[Gal(a1-3)]Gal(b1-3)GlcNAc(b1-2)Man(a1-6)]Man(b1-4)GlcNAc(b1-4)GlcNAc
# Summary of the method: as §1
# [4] = biological target: Fuc(a1-2)[Gal(a1-3)]Gal(b1-4)GlcNAc(b1-2)Man(a1-3)[Fuc(a1-2)[Gal(a1-3)]Gal(b1-4)GlcNAc(b1-2)Man(a1-6)]Man(b1-4)GlcNAc(b1-4)GlcNAc
# Summary of the method: as §1
# [5] = biological target: Fuc(a1-2)[GalNAc(a1-3)]Gal(b1-4)GlcNAc
# Summary of the method: as §1
# [6] = biological target: Fuc(a1-2)[GalNAc(a1-3)]Gal(b1-4)GlcNAc(b1-3)Gal(b1-4)GlcNAc(b1-3)Gal(b1-4)GlcNAc
# Summary of the method: as §1
# [7] = biological target: Fuc(a1-3)[Gal(b1-4)]GlcNAc
# Summary of the method: as §1
# [8] = biological target: Fuc(a1-3)[GalNAc(b1-4)]GlcNAc
# Summary of the method: as §1
# [9] = biological target: Gal(a1-4)Gal(b1-3)GlcNAc(b1-2)Man(a1-3)[Gal(a1-4)Gal(b1-3)GlcNAc(b1-2)Man(a1-6)]Man(b1-4)GlcNAc(b1-4)GlcNAc
# Summary of the method: as §1
# [10] = biological target: Gal(a1-4)Gal(b1-4)Glc
# Summary of the method: as §1
# [11] = biological target: Gal(b1-3)GalNAc
# Summary of the method: as §1
# [12] = biological target: Gal(b1-3)GalNAc(b1-3)Gal(a1-4)Gal(b1-4)Glc
# Summary of the method: as §1
# [13] = biological target: Gal(b1-3)GlcNAc(b1-3)Gal(b1-4)GlcNAc(b1-6)[Gal(b1-3)GlcNAc(b1-3)]Gal(b1-4)Glc
# Summary of the method: as §1
# [14] = biological target: Gal(b1-3)[Fuc(a1-4)]GlcNAc(b1-3)Gal(b1-4)[Fuc(a1-3)]GlcNAc
# Summary of the method: as §1
# [15] = biological target: Gal(b1-3)[GlcNAc(b1-6)]GalNAc
# Summary of the method: as §1
# [16] = biological target: Gal(b1-4)GalNAc(b1-3)[Fuc(a1-2)]Gal(b1-4)GlcNAc
# Summary of the method: as §1
# [17] = biological target: Gal(b1-4)GlcNAc(b1-2)Man(a1-6)[Man(a1-3)]Man(b1-4)GlcNAc(b1-4)GlcNAc
# Summary of the method: as §1
# [18] = biological target: Gal(b1-4)GlcNAc(b1-3)Gal(b1-4)Glc
# Summary of the method: as §1
# [19] = biological target: Gal(b1-4)GlcNAc(b1-3)Gal(b1-4)GlcNAc(b1-3)Gal(b1-4)GlcNAc
# Summary of the method: as §1
# [20] = biological target: Gal(b1-4)GlcNAc(b1-3)[Gal(b1-4)GlcNAc(b1-6)]GalNAc
# Summary of the method: as §1
# [21] = biological target: Gal(b1-4)GlcNAc(b1-6)[Gal(b1-3)]GalNAc
# Summary of the method: as §1
# [22] = biological target: Gal3S6S(b1-4)GlcNAc6S
# Summary of the method: as §1
# [23] = biological target: Gal6S(b1-4)Glc
# Summary of the method: as §1
# [24] = biological target: GalNAc(a1-3)GalNAc
# Summary of the method: as §1
# [25] = biological target: GlcNAc(a1-4)Gal(b1-3)GlcNAc
# Summary of the method: as §1
# [26] = biological target: GlcNAc(a1-4)Gal(b1-4)GlcNAc(b1-3)Gal(b1-4)GlcNAc(b1-3)Gal(b1-4)GlcNAc
# Summary of the method: as §1
# [27] = biological target: GlcNAc(b1-3)Gal(b1-4)Glc
# Summary of the method: as §1
# [28] = biological target: Kdn(a2-3)Gal(b1-4)[Fuc(a1-3)]GlcNAc
# Summary of the method: as §1
# [29] = biological target: Man(a1-2)Man(a1-3)Man
# Summary of the method: as §1
# [30] = biological target: Man(a1-2)Man(a1-6)[Man(a1-3)]Man(a1-6)[Man(a1-2)Man(a1-2)Man(a1-3)]Man(b1-4)GlcNAc(b1-4)GlcNAc
# Summary of the method: as §1
# [31] = biological target: Neu5Ac(a2-3)Gal(b1-3)GalNAc
# Summary of the method: as §1
# [32] = biological target: Neu5Ac(a2-3)Gal(b1-3)GlcNAc(b1-3)Gal(b1-4)GlcNAc
# Summary of the method: as §1
# [33] = biological target: Neu5Ac(a2-6)Gal(b1-4)GlcNAc(b1-2)Man(a1-3)[Gal(b1-4)GlcNAc(b1-2)Man(a1-6)]Man(b1-4)GlcNAc(b1-4)GlcNAc
# Summary of the method: as §1
# [34] = biological target: Neu5Gc(a2-3)Gal(b1-3)[Fuc(a1-4)]GlcNAc
# Summary of the method: as §1
binder,measurement,setting,value
B1,glycan array binding signal (z-score),[1],5.06
same,glycan array binding signal (z-score),[2],5.51
same,glycan array binding signal (z-score),[3],5.21
same,glycan array binding signal (z-score),[4],7.87
same,glycan array binding signal (z-score),[5],0.393
same,glycan array binding signal (z-score),[6],5.28
same,glycan array binding signal (z-score),[7],-0.265
same,glycan array binding signal (z-score),[8],-0.262
same,glycan array binding signal (z-score),[9],-0.258
same,glycan array binding signal (z-score),[10],-0.267
same,glycan array binding signal (z-score),[11],-0.269
same,glycan array binding signal (z-score),[12],-0.262
same,glycan array binding signal (z-score),[13],0.682
same,glycan array binding signal (z-score),[14],-0.273
same,glycan array binding signal (z-score),[15],-0.27
same,glycan array binding signal (z-score),[16],-0.267
same,glycan array binding signal (z-score),[17],-0.271
same,glycan array binding signal (z-score),[18],1.53
same,glycan array binding signal (z-score),[19],5.22
same,glycan array binding signal (z-score),[20],-0.256
same,glycan array binding signal (z-score),[21],-0.268
same,glycan array binding signal (z-score),[22],-0.261
same,glycan array binding signal (z-score),[23],-0.27
same,glycan array binding signal (z-score),[24],-0.27
same,glycan array binding signal (z-score),[25],-0.259
same,glycan array binding signal (z-score),[26],5.87
same,glycan array binding signal (z-score),[27],-0.271
same,glycan array binding signal (z-score),[28],-0.27
same,glycan array binding signal (z-score),[29],-0.268
same,glycan array binding signal (z-score),[30],-0.263
same,glycan array binding signal (z-score),[31],-0.269
same,glycan array binding signal (z-score),[32],0.372
same,glycan array binding signal (z-score),[33],-0.267
same,glycan array binding signal (z-score),[34],-0.272
